# “And” between values parts separate entries of the source, which are not always exact repeats. Equal entries are not always repeated. Values without a mark were called inactive. Records with an inconclusive call do not appear. The source made the active and inactive calls. Unless noted, calls come from the whole dose curve; as a rule, active = well fitted curve in either direction with a large enough effect (not every such curve was filed as active); inconclusive = small, poorly fitted or top-dose-only effect, or another doubt; inactive = flat fitted curve, though single readings scatter.
# Assays:
# [1] = AP1 Signaling Pathway (AID 357); details: ME-180 AP-1-bla reporter, EGF-induced, beta-lactamase ratio, 5 h;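 note: ME-180 reporter cells stimulated with EGF at its EC50 level; % is set by controls: 0 for no effect and ±100 for the full control effect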
# Outline: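 Cells are seeded overnight, exposed to compound titrations and an EC50 level of EGF for 5 hours at 37 °C, then loaded with CCF4 dye for 2.5 hours. Beta-lactamase activity under the AP-1 element is read as a blue/green ratio.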
# [2] = biological target: Cytochrome P450 1A2 (Homo sapiens) (UniProt P05177); assay: p450-cyp1a2 (AID 410; calls by dose curve; note: potency is the fitted concentration of half-maximal effect;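 for activity change, negative = inhibition: -100% = full effect of reference inhibitor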); details: recombinant CYP1A2, luciferin-ME demethylation, luminescence; series mostly up to 25.6 µM
# Sequence of Cytochrome P450 1A2 (Homo sapiens) (P05177 whole entry, looked up): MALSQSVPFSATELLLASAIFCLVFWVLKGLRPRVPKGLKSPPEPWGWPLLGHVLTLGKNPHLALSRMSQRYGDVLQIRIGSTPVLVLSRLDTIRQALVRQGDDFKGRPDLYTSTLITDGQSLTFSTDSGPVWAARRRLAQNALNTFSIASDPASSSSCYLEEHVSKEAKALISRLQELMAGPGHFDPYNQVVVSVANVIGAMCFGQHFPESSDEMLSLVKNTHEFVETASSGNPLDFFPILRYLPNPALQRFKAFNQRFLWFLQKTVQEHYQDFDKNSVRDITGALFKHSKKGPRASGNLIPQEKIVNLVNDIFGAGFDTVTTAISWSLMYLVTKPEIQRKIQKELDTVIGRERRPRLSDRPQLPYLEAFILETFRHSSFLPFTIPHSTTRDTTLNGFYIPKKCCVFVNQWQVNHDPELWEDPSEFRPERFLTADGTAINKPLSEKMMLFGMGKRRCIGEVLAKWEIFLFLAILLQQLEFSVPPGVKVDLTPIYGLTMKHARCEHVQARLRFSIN
# Outline: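 20nM CYP1A2, 100uM Luciferin-ME (=Km), 100mM KPO4; cpd 10 min RT; +NADPH regen, 60 min RT; stop/detect 20 min; luminescence. Normalized to furafylline 57 uM = full inhibition.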
# [3] = NFAT Signaling Pathway (AID 444); details: Jurkat NFAT-bla M1, carbachol, beta-lactamase ratio, 5 h;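 note: carbachol stimulus at about its EC50 of 1 µM final; % is set by controls: 0 for no effect and ±100 for the full control effect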
# Outline: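 Jurkat cells with NFAT-driven β-lactamase reporter and co-expressed M1 receptor, stimulated with carbachol (final 1 uM, ~EC50), compound titration, 5 h at 37 °C. CCF4 loaded 1 h at RT; 460/530 nm ratio gave %activity and AC50.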
# [4] = Stat Signaling Pathway (AID 446); details: ME-180 (cervical carcinoma) SIE beta-lactamase reporter, IL-6 stimulated, 5 h;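 note: ME-180 cervical cancer cells given 40 pM IL-6 alongside compound; SIE-controlled beta-lactamase reporter measured as 460/530 nm FRET emission ratio; % is set by controls: 0 for no effect and ±100 for the full control effect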
# Outline: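 Compound effects on IL-6-induced STAT reporter activity were measured in ME-180 cells. After overnight culture, cells were co-treated with 40 pM IL-6 for 5 hrs before beta-lactamase substrate loading at room temperature.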
# [5] = Cell Viability - BJ (AID 421; calls by dose curve;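 note: potency is the fitted concentration of half-maximal effect; cells exposed to compound for 40 hours at 37 °C before readout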); details: BJ fibroblast viability, qHTS
# Outline: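 Luminescent ATP signal (CellTiter-Glo, 20 min at room temperature) served as the read-out of viable BJ cells after 40 hours of compound treatment. Responses were scaled between DMSO and 100 uM tamoxifen, and AC50 values were obtained by Hill modeling.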
# [6] = Cell Viability - Hek293 (AID 427;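 active = compounds whose dose-response curve shows a full or clear partial loss of cell viability, called from curve shape rather than a numeric limit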;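 note: potency is the fitted concentration of half-maximal effect; cells exposed to compound for 40 hours at 37 °C before reading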); details: qHTS
# Outline: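 Luminescent ATP read-out (CellTiter-Glo, 20 min RT) after 40 hr compound exposure at 37 °C in complete medium. Signal normalized to DMSO (basal) and 100 uM tamoxifen (100% inhibition); concentration-response fitted with the standard Hill equation to give AC50.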
# [7] = Cell Viability - HepG2 (AID 433; calls by dose curve;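 note: potency is the fitted concentration of half-maximal effect; potency for ATP loss meaning cytotoxicity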); details: qHTS
# Outline: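 In this qHTS format, a 40 h, 37 °C compound incubation of HepG2 cells in complete medium precedes a 20 min CellTiter-Glo step at room temperature. Tamoxifen and doxorubicin serve as positive controls; Hill-equation fits yield AC50.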
# [8] = Cell Viability - MRC5 (AID 434; calls by dose curve;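 note: potency is the fitted concentration of half-maximal effect; cells exposed to compound for 40 hours at 37 °C; potency reflects cytotoxicity seen as loss of intracellular ATP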); details: MRC5 lung fibroblast viability, qHTS
# Outline: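 ATP luminescence read-out (CellTiter-Glo, 20 min RT) after 40 hr, 37 °C compound exposure of 1500 MRC5 cells/well. Data normalized to DMSO (basal) and 100 uM tamoxifen (100% inhibition); AC50 from standard Hill equation.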
# [9] = Cell Viability - SK-N-SH (AID 435; calls by dose curve;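 note: potency is the fitted concentration of half-maximal effect; compound exposure lasted 40 h at 37 °C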); details: SK-N-SH neuroblastoma cell viability qHTS
# Outline: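 Human neuroblastoma line, 40 h exposure at 37 °C, ATP quantified via luciferase luminescence; DMSO and 100 uM tamoxifen define 0 and 100% inhibition for AC50 fitting.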
# [10] = biological target: Lysosomal acid glucosylceramidase (Homo sapiens) (UniProt P04062); assay: Glucocerebrosidase-p2 (AID 348; in the data active = potency below about 10 µM; note: potency is the fitted concentration of half-maximal effect); details: purified GBA, blue fluorogenic substrate, 40 min
# Sequence of Lysosomal acid glucosylceramidase (Homo sapiens) (P04062 whole entry, looked up): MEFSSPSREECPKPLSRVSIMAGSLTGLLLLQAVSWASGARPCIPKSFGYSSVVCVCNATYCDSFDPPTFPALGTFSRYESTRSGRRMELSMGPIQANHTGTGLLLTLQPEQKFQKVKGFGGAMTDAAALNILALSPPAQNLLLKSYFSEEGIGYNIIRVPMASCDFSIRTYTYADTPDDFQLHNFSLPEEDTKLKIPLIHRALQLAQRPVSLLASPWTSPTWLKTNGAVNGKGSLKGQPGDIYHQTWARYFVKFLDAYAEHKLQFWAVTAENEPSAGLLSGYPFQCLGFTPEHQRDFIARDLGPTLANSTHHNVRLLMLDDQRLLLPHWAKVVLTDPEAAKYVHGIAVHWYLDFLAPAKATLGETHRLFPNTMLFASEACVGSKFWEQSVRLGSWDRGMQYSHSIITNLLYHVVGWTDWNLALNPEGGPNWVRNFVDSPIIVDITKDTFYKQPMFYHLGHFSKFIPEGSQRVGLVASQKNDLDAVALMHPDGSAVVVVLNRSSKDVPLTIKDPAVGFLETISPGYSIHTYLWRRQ
# Outline: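 Normal human glucocerebrosidase (0.2 nM) with blue fluorogenic substrate (80 uM final) in citrate/phosphate pH 5.9 with 10mM sodium taurocholate, 0.01% tween-20; 40 min RT, NaOH/glycine stop; fluorescence Ex 365/Em 440; AC50 from a titration from 0.6 nM upwards.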
structure (smiles),measurement,setting,value
Cc1cc(=O)n(-c2ccccc2)n1C,"activity change, negative = inhibition",[1]; at 17.2 µM (top of the series),3.67%
same,Potency,[2],inactive
same,"activity change, negative = inhibition",[3]; at 17.2 µM (top of the series),-2.45%
same,"activity, negative = inhibition",[4]; at 17.2 µM (top of the series),10.3%
CC(=O)Oc1ccc(C(c2ccc(OC(C)=O)cc2)c2ccccn2)cc1,"activity change, negative = inhibition",[1]; at 17.2 µM (top of the series),-26.3% and -21%
same,Potency,[2],inactive
same,Potency,[5],> 92 µM
same,Potency,[6],> 92 µM
same,Potency,[7],> 92 µM
same,Potency,[8],> 92 µM
same,Potency,[9],> 92 µM
CCOc1ccc(Cc2nccc3cc(OCC)c(OCC)cc23)cc1OCC,"activity change, negative = inhibition",[1]; at 17.2 µM (top of the series),-1.91%
same,Potency,[2],10 µM (active)
same,"activity change, negative = inhibition",[3]; at 17.2 µM (top of the series),-11.6%
same,"activity, negative = inhibition",[4]; at 17.2 µM (top of the series),-1.62%
CCN1CCC[C@H]1CNC(=O)c1c(OC)ccc(Br)c1OC,"activity change, negative = inhibition",[1]; at 17.2 µM (top of the series),-5.77%
same,Potency,[2],inactive
same,"activity change, negative = inhibition",[3]; at 17.2 µM (top of the series),-26.9%
same,"activity, negative = inhibition",[4]; at 17.2 µM (top of the series),14.1%
OC(CCN1CCCCC1)(c1ccccc1)c1ccccc1,Potency,[10],> 11.4 µM
same,"activity change, negative = inhibition",[1]; at 7.69 µM (top of the series),-3.31%
same,"activity change, negative = inhibition",[1]; at 17.2 µM (top of the series),7.98% and -4.16%
same,Potency,[2],inactive
same,"activity, negative = inhibition",[4]; at 7.69 µM (top of the series),-4.56%
same,"activity, negative = inhibition",[4]; at 17.2 µM (top of the series),8.93% and 3.51%
C1CCc2nnnn2CC1,"activity change, negative = inhibition",[1]; at 17.2 µM (top of the series),8.91%
same,"activity change, negative = inhibition",[1]; at 38 µM (top of the series),6.67%
same,Potency,[2],inactive
same,"activity, negative = inhibition",[4]; at 17.2 µM (top of the series),5.56%
same,"activity, negative = inhibition",[4]; at 38 µM (top of the series),-9.49%
CCCCOc1cc(C(=O)NCCN(CC)CC)c2ccccc2n1,"activity change, negative = inhibition",[1]; at 17.2 µM (top of the series),13.7% and 13.1% and 14.9%
same,Potency,[2],5.01 µM (active)
same,"activity, negative = inhibition",[4]; at 17.2 µM (top of the series),0.235% and -1.92% and -8.41%
CC(O)(P(=O)(O)O)P(=O)(O)O,"activity change, negative = inhibition",[1]; at 17.2 µM (top of the series),-1.23%
same,Potency,[2],inactive
same,"activity, negative = inhibition",[4]; at 17.2 µM (top of the series),3.57%
Cc1c(N(C)CS(=O)(=O)O)c(=O)n(-c2ccccc2)n1C,"activity change, negative = inhibition",[1]; at 17.2 µM (top of the series),6.43%
same,Potency,[2],inactive
same,"activity change, negative = inhibition",[3]; at 17.2 µM (top of the series),-4.94%
same,"activity, negative = inhibition",[4]; at 17.2 µM (top of the series),-1.51%
CN(C(=O)CN(CCO)CC(=O)N(C)C(C)(C)Cc1ccccc1)C(C)(C)Cc1ccccc1,"activity change, negative = inhibition",[1]; at 17.2 µM (top of the series),-21.6%
same,Potency,[2],inactive
same,"activity change, negative = inhibition",[3]; at 17.2 µM (top of the series),-2.45%
same,"activity, negative = inhibition",[4]; at 17.2 µM (top of the series),5.14%
CCCn1c(=O)[nH]c(=O)c2[nH]cnc21,"activity change, negative = inhibition",[1]; at 17.2 µM (top of the series),4.48%
same,"activity change, negative = inhibition",[1]; at 38 µM (top of the series),4.71%
same,Potency,[2],inactive
same,"activity, negative = inhibition",[4]; at 17.2 µM (top of the series),4.71%
same,"activity, negative = inhibition",[4]; at 38 µM (top of the series),-5.28%
C=C(CC)C(=O)c1ccc(OCC(=O)O)c(Cl)c1Cl,"activity change, negative = inhibition",[1]; at 17.2 µM (top of the series),-11.1% and -7.79%
same,Potency,[2],inactive
same,Potency,[8],> 92 µM
same,Potency,[9],45.3 µM (active)
same,"activity change, negative = inhibition",[3]; at 17.2 µM (top of the series),-133% (active)
same,"activity, negative = inhibition",[4]; at 17.2 µM (top of the series),-17.9%
COc1cc(NS(C)(=O)=O)ccc1Nc1c2ccccc2nc2ccccc12,"activity change, negative = inhibition",[1]; at 38 µM (top of the series),-9.96%
same,Potency,[2],7.94 µM (active)
CC(C)NC[C@@H](O)COc1cccc2ccccc12,"activity change, negative = inhibition",[1]; at 17.2 µM (top of the series),7.5% and 12.8% and 4.83%
same,"activity change, negative = inhibition",[1]; at 38 µM (top of the series),17.5% and 11.4%
same,"activity, negative = inhibition",[4]; at 17.2 µM (top of the series),-2.8% and 2.51% and -11.2%
same,"activity, negative = inhibition",[4]; at 38 µM (top of the series),8.52% and -21.7%
O=C(O)c1cc2cc(Cc3cccnc3)ccc2o1,"activity change, negative = inhibition",[1]; at 38 µM (top of the series),-4.5%
same,Potency,[2],inactive
same,"activity change, negative = inhibition",[3]; at 38 µM (top of the series),-0.641%
same,"activity, negative = inhibition",[4]; at 38 µM (top of the series),6.34%
COc1c(C)c2c(c(O)c1C/C=C(\C)CCC(=O)O)C(=O)OC2,"activity change, negative = inhibition",[1]; at 17.2 µM (top of the series),6.58%
same,Potency,[2],31.6 µM (active)
same,"activity, negative = inhibition",[4]; at 17.2 µM (top of the series),8.02%
C[C@H]1[C@H](NC(=O)/C(=N/OC(C)(C)C(=O)O)c2csc(N)n2)C(=O)N1S(=O)(=O)O (stereo in doubt),"activity change, negative = inhibition",[1]; at 17.2 µM (top of the series),1.44%
same,Potency,[2],inactive
same,"activity change, negative = inhibition",[3]; at 17.2 µM (top of the series),3.56%
same,"activity, negative = inhibition",[4]; at 17.2 µM (top of the series),8.78%
Oc1cc(O)c2c(c1)O[C@H](c1ccc(O)c(O)c1)[C@H](O)C2,"activity change, negative = inhibition",[1]; at 17.2 µM (top of the series),10.1% and 0.263%
same,"activity change, negative = inhibition",[1]; at 38 µM (top of the series),-5.09%
same,Potency,[2],inactive
same,"activity, negative = inhibition",[4]; at 17.2 µM (top of the series),-2.66% and 0.865%
same,"activity, negative = inhibition",[4]; at 38 µM (top of the series),-26.7%
Oc1c(Cl)cc(Cl)cc1Sc1cc(Cl)cc(Cl)c1O,Potency,[6],36.2 µM (active)
CC(=O)O[C@]1(C(C)=O)CC[C@H]2[C@@H]3C[C@H](C)C4=CC(=O)CC[C@]4(C)[C@H]3CC[C@@]21C,Potency,[8],> 92 µM
same,Potency,[9],> 92 µM
C[C@@H]1C(=O)NC2=Nc3cccc(Cl)c3CN21,"activity change, negative = inhibition",[3]; at 38 µM (top of the series),-0.581%
Nc1cc(Cl)c(NC2=NCCN2)c(Cl)c1,"activity change, negative = inhibition",[3]; at 38 µM (top of the series),-7.69%
O=C1OC(c2ccc(O)cc2)(c2ccc(O)cc2)c2ccccc21,"activity change, negative = inhibition",[3]; at 17.2 µM (top of the series),-4.2%
CN1[C@@H]2CC[C@H]1CC(OC(=O)c1c[nH]c3ccccc13)C2 (some centres undefined),"activity, negative = inhibition",[4]; at 38 µM (top of the series),-14.5%
